These results are taken from PubChem BioAssay.

Usually inhibition stands for the relative decrease from the control value, in per cent.

Each structure is given as a SMILES string. Calls of active or inactive are those of the source. The rule behind the calls is not given here.

The target in this experiment is L-lactate dehydrogenase (Plasmodium falciparum (isolate CDC / Honduras)) (UniProt Q27743). The experiment in a line: PfLDH activity inhibition – cell lysate, 3D7 strain, counter-screen for P. falciparum growth inhibition project (AID 2304).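 Note: 0% = vehicle and 100% = reference inhibitor.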 The settings on record: P. falciparum 3D7 crude extract, LDH APAD/NBT absorbance; at 2 µM; active compounds read high. For orientation: The purpose of a counterscreen is to sort out artefacts and off-target activity.
Sequence of L-lactate dehydrogenase (Plasmodium falciparum (isolate CDC / Honduras)) (Q27743 whole entry, looked up): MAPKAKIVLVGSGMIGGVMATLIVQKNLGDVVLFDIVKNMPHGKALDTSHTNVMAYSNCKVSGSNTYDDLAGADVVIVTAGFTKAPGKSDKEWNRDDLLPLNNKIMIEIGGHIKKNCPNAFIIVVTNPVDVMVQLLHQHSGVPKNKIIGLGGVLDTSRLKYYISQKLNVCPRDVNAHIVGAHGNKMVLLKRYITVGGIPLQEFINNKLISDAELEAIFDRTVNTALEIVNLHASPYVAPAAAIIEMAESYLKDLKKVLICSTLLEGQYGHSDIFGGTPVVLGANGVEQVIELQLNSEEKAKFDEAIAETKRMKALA
With `OCCCCCCNc1ccnc2[nH]c3ccc(I)cc3c12`, the inhibition was -4% (inactive).

Consider `COc1cccc2cc(C(=O)N[C@@H](CC(C)C)C(=O)N[C@H](/C=N/N3C(=O)CN(Cc4ccccc4)C3=O)CCc3ccccc3)oc12`, for which the inhibition was -1% (inactive).

As for `O=C(Cn1c2ccccc2c(=O)c2ccc(Cl)cc21)Nc1ccc(C(F)(F)F)cc1`, the inhibition is -3% (inactive).

Consider `CCc1cc([C@H]2O[C@@H](n3cnc4c(NCC(c5ccccc5)c5ccccc5)nc(NCCNc5ccccn5)nc43)[C@H](O)[C@@H]2O)on1`, for which the inhibition was -9% (inactive).

On to `O=S(=O)(NCCN1CCCC1)c1ccc(-c2cccc(CNC3Cc4ccccc4C3)c2)cc1F`, for which the inhibition was -1% (inactive).

`O=C(Cn1c(=O)oc2ccccc21)N1CCC(n2c(=O)n(CCCN3CCOCC3)c3ccccc32)CC1`: the inhibition was 5% (inactive).

As to `Cc1cccc(NC(=O)c2cnc(N3CCN(c4ccncc4)CC3)c(Cl)c2)c1`, the inhibition was -2% (inactive).

Consider `COc1ccc2nc(C)cc(NN=Cc3ccccc3)c2c1`, for which the inhibition was 0% (inactive).

Take `CN(C)S(=O)(=O)c1ccc(Nc2nc(NCCC3C=NC=N3)nc3cc[nH]c(=O)c23)cc1` (stereo not drawn): the inhibition was 2% (inactive).

Regarding `O=C(/C=C/c1ccc(C(F)(F)F)cc1)NCCCCCN1CCN(C(=O)Nc2ccc(Cl)cc2)CC1`, the inhibition was -8% (inactive).

As to `Cc1cc(N[C@@H](Cc2ccccc2)C(=O)NCc2cccc(F)c2)nc(NCCOc2ccccc2)n1`, the inhibition was -3% (inactive).

On to `Cc1cc(C)c(O)c(-c2cc(C(=O)Nc3ccc(S(=O)(=O)N4CC(C)OC(C)C4)cc3)[nH]n2)c1` (stereo not drawn), for which the inhibition was -1% (inactive).

Turning to `Oc1ccc(Nc2nc(NCC3CCCO3)c3ccccc3n2)cc1` (stereo not drawn), the inhibition was 4% (inactive).
